Assay outcomes deposited in PubChem BioAssay by The Scripps Research Institute Molecular Screening Center.
MITF inh: MITF inhibitors, primary screen, biochemical, AlphaScreen, human | Microphthalmia-associated transcription factor (Homo sapiens), O75030 | AlphaScreen MITF homodimerization, bead proximity signal | inhibition, % at 2.6 µM | 650,000 compounds, 0.91% hits; in the data active = inhibition above about 50%;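 also: 0% = vehicle wells with protein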
TEAD-YAP inh: TEAD-YAP interaction inhibition, primary screen, TEAD-YAP interaction inhibitor project, luminescence, HEK-TIYL cells; TEAD-Gal4/YAP UAS-luciferase luminescence; inhibition, % at 9.12 µM; 640,000 compounds, 1.4% hits; AID 1259422, 2018; in the data active = inhibition above about 32%;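 also: 0% = median of test compound wells and 100% = reference inhibitor wells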
FBW7 activator: FBW7 E3 ligase activators, primary screen, biochemical, AlphaScreen, human | F-box/WD repeat-containing protein 7 (Homo sapiens), Q969H0 | AlphaScreen FBW7–phospho-cyclin E peptide binding, activator screen | normalized activity (activation), % at 26.1 µM | 650,000 compounds, 0.13% hits; in the data active = normalized activity above about 1.9%;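 also: purified mutant Fbw7 with reduced substrate affinity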
GPR151 activ: activators of human GPR151, primary screen, cell-based, PathHunter beta-arrestin, luminescence; AID 1508602, 2020; G-protein coupled receptor 151 (Homo sapiens), Q8TDV0; 650,000 compounds, 1% hits; activation, % at 11.2 µM; PathHunter beta-arrestin GPR151 cells; in the data active = activation above about 4.9%;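 also: 0% = median of compound wells and 100% = cells with positive control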
Target sequence (Q8TDV0 whole entry, looked up): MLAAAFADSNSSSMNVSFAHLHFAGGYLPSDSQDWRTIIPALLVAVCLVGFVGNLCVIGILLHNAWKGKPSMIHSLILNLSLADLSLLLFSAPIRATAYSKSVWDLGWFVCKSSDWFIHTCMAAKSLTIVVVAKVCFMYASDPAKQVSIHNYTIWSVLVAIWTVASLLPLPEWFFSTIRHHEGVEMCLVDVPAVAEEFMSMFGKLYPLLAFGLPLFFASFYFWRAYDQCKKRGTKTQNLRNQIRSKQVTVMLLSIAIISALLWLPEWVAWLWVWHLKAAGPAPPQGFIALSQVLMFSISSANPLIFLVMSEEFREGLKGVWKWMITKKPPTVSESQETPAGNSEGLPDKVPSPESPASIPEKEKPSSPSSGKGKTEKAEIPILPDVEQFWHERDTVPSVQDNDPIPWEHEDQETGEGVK
Active calls of the source: *. A selection: hits, their analogues and other compounds. The true share with any hit is near 3.4%.

SMILES | MITF inh | TEAD-YAP inh | FBW7 activator | GPR151 activ
COc1cccc(C(=O)/C=C\Nc2ccc(OC)cc2OC)c1 | 1 | 80* | 0 | -9
CNC(=S)N/N=C\c1ccc([N+](=O)[O-])cc1 | 2 | 34* | 0 | -1
O=C(Nc1cccc2ccccc12)C1CCN(c2nnnn2-c2ccccc2)CC1 | -15 | 2 | 0 | 2
COc1cccc(/C=N/Nc2ccc(C(=O)O)cc2)c1O | -15 | 84* | 0 | -6
COc1ccccc1-n1c(C)cc(/C=C2/C(=N)N3C=CSC3=NC2=O)c1C | 7 | 94* | 0 | 0
COc1cc(C2c3c(-c4ccccc4O)n[nH]c3C(=O)N2CCCO)cc(OC)c1OC (configuration not stated) | -6 | -5 | 0 | 2
COc1cccc(NC(=O)c2sc3nc(C)n(C)c(=O)c3c2C)c1 | -1 | -23 | 0 | -3
Cc1ccccc1COc1ccc(/C=C2/SC(=O)NC2=O)cc1 | 21 | 5 | 0 | -2
Cc1ccc(Cc2c(C)nc3c(C(=O)NCc4cccnc4)cnn3c2C)cc1 | 2 | 49* | 0 | 1
CC/C(=N\NC(=O)Cn1nnc2ccccc21)c1ccccc1 | 4 | 4 | 0 | 1
COCCNc1nc(-c2ccccc2F)nc2ccccc12 | 9 | 24 | 0 | 0
Clc1ccc(N2CCN(Cc3ccoc3)CC2)cc1 | 39 | -5 | 0 | 0
CCOc1ccccc1C(=O)NC1CC2CCC1(C)C2(C)C (configuration not stated) | -1 | 0 | 0 | 4
COc1ccc(-c2noc(CSc3nnc(C)n3-c3ccccc3)n2)cc1OC | -8 | -4 | 0 | -1
CC(C)Oc1ccc(CC(=O)c2ccc(O)cc2O)cc1 | -3 | 66* | 0 | -2
Cc1[nH]c2ccc(OC(F)(F)F)cc2c1CCNC(=O)c1cc([N+](=O)[O-])ccc1Cl | 6 | 66* | 0 | 0
N[C@H](Cc1ccc(F)cc1)c1nc2ccc(-c3cn[nH]c3)cc2c(=O)[nH]1 | 28 | 81* | 0 | 1
Cc1c2oc3c(C)ccc(C(=O)OC(C)C4NC(=O)C(C(C)C)N(C)C(=O)CN(C)C(=O)C5CCCN5C(=O)C(C(C)C)NC4=O)c3nc-2c(C(=O)OC(C)C2NC(=O)C(C(C)C)N(C)C(=O)CN(C)C(=O)C3CCCN3C(=O)C(C(C)C)NC2=O)c(N)c1=O (configuration not stated) | -2 | 96* | 0 | 3
O=S(=O)(NCc1ccccc1)c1cccc(S(=O)(=O)c2ccccc2)c1 | -10 | -2 | 0 | 3
CCCCNS(=O)(=O)c1ccc(OC)c(Cl)c1Cl | -8 | 1 | 0 | 0
Cc1sc(NC(=O)c2ccco2)c(C(c2cccnc2)N2CCC(Cc3ccccc3)CC2)c1C (configuration not stated) | 4 | 35* | 0 | -1
O=C(NCC1COCCO1)c1ccc(CN2CCCCCC2)[nH]c1=O (configuration not stated) | 0 | -8 | 0 | 0
CCNC(=O)N1CCN(Cc2ccccc2)CC1C(=O)NCc1ccccc1 (configuration not stated) | -6 | -8 | 0 | 4
Fc1cccc(Br)c1C1CC(c2cccnc2)Nc2ncnn21 (configuration not stated) | -8 | -5 | 0 | -1
COc1ccc(N2CCN(C(C)CC(=O)O)CC2)cc1 (configuration not stated) | 72* | -7 | 0 | 0
SMILES | MITF inh | TEAD-YAP inh | FBW7 activator | GPR151 activ
COc1cc(Nc2cc(N3CCc4ccccc4C3)nc(N)n2)cc(OC)c1OC | 5 | 37* | 0 | 3
O=C(COc1ccccc1)Nc1ccc(N2CCC(NCc3ccco3)CC2)cc1 | 19 | 0 | 1 | 1
CCN(CC)c1nc(Nc2ccc(N3CCOCC3)cc2)nc(Nc2ccc(-n3ccnc3)cc2)n1 | 18 | 65* | 0 | 2
COc1ccc(/C=N/NC(=O)COc2ccccc2C)cc1I | -2 | -6 | 0 | 0
CCN(CC(=O)Nc1ccc(OC)cc1)Cc1nc2sc(C(=O)OC)c(C)c2c(=O)[nH]1 | 4 | 7 | 0 | 0
CC[n+]1c(/C=C/c2ccc(N(C)C)cc2)sc2ccccc21 | 19 | 54* | 0 | 0
CC[n+]1c(/C=C2\Sc3ccccc3N2CCO)ccc2cc(C)ccc21 | 10 | 53* | 0 | 1
O=C(O)C1C2CC=CC2c2cc(Br)cc3c2N1CC1CC=CC31 (configuration not stated) | -5 | 0 | 5.5* | -1
Cc1cccc(Cn2c(NCCN(C)C)nc3c2c(=O)[nH]c(=O)n3C)c1 | 5 | 6 | 0 | 1
CCOc1ccc(/C=C2\C(=O)ON=C2c2ccc(Cl)cc2)cc1 | 59* | 14 | 0 | -1
CN1CCN(CC(=O)Nc2ccc(C(=O)N3CCCC3)cc2)CC1 | 34 | 5 | 1 | -1
CCc1ccc2[nH]c3nc(NN)nnc3c2c1 | -2 | -29 | 0 | 0
O=C(Nc1ccc([N+](=O)[O-])cc1)c1cccc(S(=O)(=O)Nc2cccc(F)c2)c1 | -11 | 33* | 0 | 0
Nc1ccc(-c2cnc3c(Nc4ccc5[nH]ccc5c4)nccn23)cc1 | 9 | 69* | 0 | 0
CCOC(=O)c1c(-c2ccc(F)cc2)csc1NC(=O)CN1CCOCC1 | -6 | -2 | 0 | 0
CC(NC(=O)c1cc(S(=O)(=O)N2CCc3ccccc32)cn1C)c1ccccc1 (configuration not stated) | -13 | -11 | 0 | 2
O=C(NCCOc1ccccc1)c1csc(Nc2ccc(N3CCOCC3)cc2)n1 | -127 | 39* | 0 | 3
CCOc1ccc(S(=O)(=O)Nc2cc(C(=O)OC)ccc2C)cc1 | 1 | 55* | 0 | 0
COc1ccccc1NC(=O)CSc1nnc(-c2ccncc2)n1-c1ccccc1C | 1 | 62* | 0 | 1
COC(=O)c1cccc(NC(=O)COc2ccc(C)cc2Br)c1 | -3 | 91* | 0 | 1
CS(=O)(=O)c1ccc2nc(NC(=O)C3=COCCO3)sc2c1 | 10 | -13 | 0 | -1
CCN(CC)S(=O)(=O)c1nnc(NC(=O)c2ccc(F)cc2)s1 | -2 | -24 | 0 | 1
Cc1cc(NC(=O)CN2CCN(c3cccc(Cl)c3)CC2)no1 | -4 | 1 | 0 | 2
O=C(NN=C1CCCC1)c1n[nH]c2c1CCC2 | 5 | 64* | 0 | 1
COc1cc(/C=N/NC(=O)c2cccc(NC(C)=O)c2)cc(Cl)c1O | 63* | 0 | 0 | 0
O=C(Cc1n[nH]c(=O)[nH]c1=O)N/N=C/c1ccc(Cl)c([N+](=O)[O-])c1 | 7 | -4 | 0 | 1
CN(C)CCn1c2ccccc2c2cnc(N)c(C#N)c21 | 3 | 93* | 0 | 2
CCOc1ccc(-c2cn(-c3ccccc3)c3[n+]2CCS3)cc1 | 7 | 65* | 0 | 3
C=CCNc1ccc2c3c(cccc13)C(=O)N(c1ccccc1)C2=O | -3 | 12 | 0 | -1
CSc1ccc(CN(CCO)Cc2ccccc2)cc1 | 35 | 13 | 1 | 2
